# COUP-TFII inh = NR2F2 (human) inhibition, primary screen; HEK293T NGFI-A luciferase reporter, luminescence; inhibition, % at 8.6 µM; 370,000 tested, 0.7% active; AID 686940;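 active = inhibition above a per-plate cutoff, mean inhibition of test wells between control levels plus 3 SD, cut at about 38% in these data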;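 note: cells cotransfected with COUP-TFII expression vector driving the NGFI-A reporter; 0% = median of COUP-TF2 test wells and 100% = reporter-only cells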
# GalR3 antagonist = antagonists of human GalR3; 360,000 tested, 0.44% active; AID 651719; HEK293 GalR3-CNG cAMP membrane potential fluorescence; galR3 body fused to GalR1 C-terminus; O60755; inhibition, % at 3 µM;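 active = inhibition above the screen-wide average plus 3 SD, cut at about 13% in these data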;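 note: forskolin and galanin both at EC90 stimulate the cells; cAMP rise reported by CNG channel membrane potential dye signal; 0% = forskolin plus galanin with DMSO and 100% = forskolin alone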
# NCOA2 inhibitor = human SRC2 (NCOA2) inhibition. Q15596. HEK293 GAL4-SRC2 luciferase reporter, luminescence. inhibition, % at 9 µM. 370,000 tested, 0.17% active. AID 651957;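 active = inhibition above the mean inhibition of all tested compounds plus 3 SD, set per campaign, cut at about 52% in these data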;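 note: 0% = DMSO treated cells and 100% = cells given Gossypol at 36 µM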
# NCOA3 inh = inhibitors of human steroid receptor coactivator 3 (SRC3); HEK293 GAL4-SRC3 luciferase reporter, luminescence; inhibition, % at 3.6 µM; 360,000 tested, 0.17% active;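 active = inhibition above a per-campaign cutoff, the mean of all compounds plus 3 SD, cut at about 60% in these data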;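 note: 0% = DMSO-treated cells and 100% = gossypol-treated cells at 36 µM; higher means less SRC3-driven luciferase light from the GAL4 reporter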
# NR5A2 inv ag = inverse agonists of human LRH-1 (NR5A2) | inhibition, % at 3.6 µM | AID 602396 | 360,000 tested, 0.13% active | HEK293T StAR-luciferase reporter, LRH-1 transfected, 24 h | O00482;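 active = inhibition above the mean inhibition of all tested compounds plus 3 SD, cut at about 73% in these data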;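 note: 0% = DMSO wells and 100% = reporter-only cells lacking LRH-1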
# Target sequence (O00482 whole entry, looked up): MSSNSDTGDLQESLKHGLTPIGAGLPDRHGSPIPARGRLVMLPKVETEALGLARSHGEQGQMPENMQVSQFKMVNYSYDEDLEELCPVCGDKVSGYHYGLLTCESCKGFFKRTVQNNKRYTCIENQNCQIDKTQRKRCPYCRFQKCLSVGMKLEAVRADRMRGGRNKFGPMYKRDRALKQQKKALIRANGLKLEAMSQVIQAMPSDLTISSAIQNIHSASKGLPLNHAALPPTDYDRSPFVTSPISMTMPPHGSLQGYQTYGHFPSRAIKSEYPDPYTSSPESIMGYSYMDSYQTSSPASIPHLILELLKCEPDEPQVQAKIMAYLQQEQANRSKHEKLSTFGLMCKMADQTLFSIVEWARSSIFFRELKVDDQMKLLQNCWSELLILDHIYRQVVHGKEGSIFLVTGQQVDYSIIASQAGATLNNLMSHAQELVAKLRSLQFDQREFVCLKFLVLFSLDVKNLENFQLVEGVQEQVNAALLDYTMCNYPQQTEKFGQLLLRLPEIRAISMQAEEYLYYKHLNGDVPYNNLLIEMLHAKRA
# NCOA1 inh = inhibits human SRC1 coactivator | AID 588354 | Q15788 | 360,000 tested, 0.12% active | HEK293 GAL4-SRC1 luciferase reporter, luminescence | inhibition, % at 3.6 µM;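 active = inhibition above the campaign mean plus 3 SD, with each screening campaign given its own cutoff, cut at about 60% in these data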;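 note: 0% = DMSO treated cells and 100% = gossypol at 36 µM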
# GalR3 antag conf = GalR3 (human) antagonism, confirmation; shares compounds with GalR3 antagonist; HEK293 GalR3 CNG cAMP biosensor, membrane potential fluorescence; galR3 fused to GalR1 carboxy tail; challenged with forskolin and galanin at EC90; inhibition, % at 3 µM; 1,600 tested, 59% active; AID 652245;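 active = inhibition above the primary screen's cutoff, the mean inhibition of all screened compounds plus 3 SD, cut at about 13% in these data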;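 note: 0% = forskolin plus galanin and 100% = forskolin alone with DMSO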
# HEK-CNG parental = parental cell agonism counter-screen for GalR3 antagonists; shares compounds with GalR3 antagonist; HEK293-CNG parental cells, cAMP membrane potential fluorescence; normalised: DMSO wells 0%, forskolin wells 100%; activation, % at 3 µM; 1,600 tested, 10% active; AID 652268; in the data active = activation above about 1.3%
# Gal4-VP16 ctr = VP16 inhibition counter-screen for COUP-TFII. AID 687007. shares compounds with COUP-TFII inh. 2,500 tested, 25% active. inhibition, % at 8.5 µM. HEK293 Gal4-VP16 luciferase reporter, luminescence; in the data active = inhibition above about 13%
# COUP-TFII conf = COUP-TFII (NR2F2) inhibition, confirmation assay | HEK293 NGFI-A luciferase reporter, luminescence | AID 687008 | inhibition, % at 8.5 µM | shares compounds with COUP-TFII inh | 2,500 tested, 45% active;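 active = mean inhibition over three repeats above a set limit taken from the earlier primary screen, cut at about 38% in these data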;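 note: 100% = cells given the luciferase reporter alone without the COUP-TF2 vector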
# * hit, by the source's call; / = not tested or not shown. This is a sample that favours compounds with a hit; in the whole collection about 1.1% have one here.
SMILES,COUP-TFII inh,GalR3 antagonist,NCOA2 inhibitor,NCOA3 inh,NR5A2 inv ag,NCOA1 inh,GalR3 antag conf,HEK-CNG parental,Gal4-VP16 ctr,COUP-TFII conf
COc1cccc(C2=Cc3ccc(F)cc3C(CC(C)=O)N2c2ccc(-c3cncnc3)cc2)c1 (stereo unspecified),-25,-7,-21,/,4,/,/,/,/,/
COc1ccc(CNc2ncccc2[N+](=O)[O-])cc1,-21,-10,-18,-58,-37,-44,/,/,/,/
COc1ccc(C(=O)NC2CCCc3c2cnn3-c2ccccc2F)cc1OC (stereo unspecified),50*,68*,15,19,25,-15,42*,0,11,49*
CCN(C(=O)c1ccc(C(C)(C)C)cc1)c1nnc(Cn2nnc3ccccc32)s1,76*,102*,21,31,33,4,107*,0,13*,72*
C=CCN1C(=O)c2[nH]nc(-c3ccccc3)c2C1c1ccc(C)cc1 (stereo unspecified),-8,-9,-6,/,/,/,/,/,/,/
O=C(Nc1ccncc1)c1cccc(S(=O)(=O)N2CCc3ccccc32)c1,61*,76*,-4,16,34,26,46*,0,0,45*
Cc1cc(NC(=O)Cc2ccccc2)c2ccccc2n1,58*,13*,34,27,22,38,65*,0,0,39*
S=C(NCCCN1CCOCC1)N1CCN(c2nc(-c3ccc(Cl)cc3)cs2)CC1,58*,20*,25,22,16,16,6,-1,-2,28
CN1CC=C(c2ccc(C(F)(F)F)cc2)N(c2ccccc2)C1=O,-12,/,-5,/,/,/,/,/,/,/
c1ccc(Nc2nc(NCC3CCCO3)c3ccccc3n2)cc1 (stereo unspecified),36,2,6,14,16,-1,/,/,/,/
CC(=O)OC[C@H]1O[C@H](C#Cc2ccc(C(C)(C)C)cc2)C=C[C@H]1OC(=O)Nc1ccccc1,13,-4,11,/,/,/,/,/,/,/
CC(C)(CO)NCc1cccc(OCc2ccc(Cl)cc2)c1,-4,-7,-2,-8,-1,-11,/,/,/,/
Cc1nn(-c2ccc3ccccc3c2)c(=O)c2ccccc12,-40,-3,-70,-75,-109,-104,/,/,/,/
Cn1nccc1C(=O)NC1CCCc2c1cnn2-c1ccc(C(C)(C)C)cc1 (stereo unspecified),69*,109*,26,34,45,11,122*,0,-4,69*
COc1cc(N)ccc1Nc1c2ccccc2nc2ccccc12,/,/,/,-37,24,8,/,/,/,/
Cc1cc(Cl)c(S(=O)(=O)N2CCCCCC2)cc1OCC(=O)NC1CCCCC1,-6,6,-16,0,13,8,/,/,/,/
CN1/C(=C\C(=O)C[n+]2cccc(Br)c2)C(C)(C)c2ccccc21,36,-11,29,37,25,0,/,/,/,/
COC(=O)[C@]1(C)CCC[C@@]2(C)C3CC[C@@]4(C)C[C@]3(CCC21)CC(=O)N4 (stereo partly specified),4,-5,-8,14,19,-3,/,/,/,/
COc1ccc(NC(=O)CSc2ncccc2C(=O)OC(C)C)cc1OC,58*,28*,23,-3,10,2,13*,0,-3,28
C[C@@H]1ON(C)[C@H]2C[C@H]3c4cc(-c5ccc(F)cc5)ccc4CCN3C[C@@H]12,-8,-1,-17,/,/,/,/,/,/,/
